Potency data for eleven molecules are collected here from PubChem BioAssay (NCATS).

A short description of assay [1]: qHTS of pediatric cancer cell lines to identify multiple opportunities for drug repurposing: Primary screen for BT-12 cells (AID 1347101). Further: nearly all actives have a fitted effect of over 25% in size. The essentials: (§1)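 Cells (500-1,000/well) rested 5 h, then received compounds for 48 h; metabolically active cells were measured by CellTiter-Glo luminescence. Final concentrations spanned up to 46 µM (MIPE, 11-point) or 0.59 nM-46 µM (NPC, 8-point) in primary screens, 11-point in follow-ups.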

Assay [2] can be described thus: qHTS of pediatric cancer cell lines to identify multiple opportunities for drug repurposing: Primary screen for Rh18 cells (AID 1347102). Further: nearly all actives have a fitted effect of over 65% in size. The method, boiled down:
(§2)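 Cells (500-1,000/well) in growth media were settled 5 h at 37 degrees C, then given compounds for 48 h. Viability was read as CellTiter-Glo luminescence. Primary runs used MIPE at 11 points (0.78 nM-46 µM) and NPC at 8 points (0.59 nM-46 µM); follow-ups used 11 points.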
A general note: Quantitative high-throughput screening tests each substance at several concentrations.

A short description of assay [3]: qHTS of pediatric cancer cell lines to identify multiple opportunities for drug repurposing: Primary screen for OHS-50 cells (AID 1347103). Further: nearly all actives have a fitted effect of over 40% in size. The method, boiled down:
as §1

Assay [4] can be described thus: qHTS of pediatric cancer cell lines to identify multiple opportunities for drug repurposing: Primary screen for RD cells (AID 1347104). Further: nearly all actives have a fitted effect of over 55% in size. The essentials: (§3)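 Following a 5-hour attachment period, cells at 500-1,000/well received compounds and were cultured for 48 hours. CellTiter-Glo was added and luminescence read to estimate viable, metabolically active cells.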
Assay [5] can be described thus: qHTS of pediatric cancer cell lines to identify multiple opportunities for drug repurposing: Primary screen for MG 63 (6-TG R) cells (AID 1347105). Further: nearly all actives have a fitted effect of over 50% in size. The method, boiled down:
as §3

A short description of assay [6]: qHTS of pediatric cancer cell lines to identify multiple opportunities for drug repurposing: Primary screen for Rh30 cells (AID 1347107). Further: nearly all actives have a fitted effect of over 75% in size. The method, boiled down: as §2
A short description of assay [7]: qHTS of pediatric cancer cell lines to identify multiple opportunities for drug repurposing: Primary screen for Rh41 cells (AID 1347108). Further: nearly all actives have a fitted effect of over 70% in size.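 On activity change, negative = cytotoxic: luminescence drop marks cytotoxic hits.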 The essentials: as §3
Assay [8] in a line: qHTS of pediatric cancer cell lines to identify multiple opportunities for drug repurposing: Primary screen for control Hh wild type fibroblast cells (AID 1347106). Further: nearly all actives have a fitted effect of over 55% in size.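 On activity change, negative = cytotoxic: a drop in luminescence marks cytotoxicity and a rise apparent proliferation.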 The essentials:
as §2

Assay [9] is described as follows: qHTS of pediatric cancer cell lines to identify multiple opportunities for drug repurposing: Confirmatory screen for A673 cells (AID 1347110).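 Further: cells exposed to compound for 48 h before the viability read; nearly all actives have a fitted effect of over 65% in size.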 The method, boiled down:
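Viability was read as ATP luminescence (CellTiter-Glo) after 48 h of compound exposure at 37 C in A673 cells seeded at 500-1,000/well. Titrations reached 46 uM final, with 11 points in the confirmatory screen. Concentration-response curves were fitted directly.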

A short description of assay [10]: qHTS of pediatric cancer cell lines to identify multiple opportunities for drug repurposing: Confirmatory screen for SK-N-MC cells (AID 1347111).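 Further: cells exposed to compound for 48 h before the readout; nearly all actives have a fitted effect of over 70% in size.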 The essentials: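 Metabolically active cells were quantified by ATP-dependent luminescence (CellTiter-Glo, 15 min at room temperature) following 48 h treatment. Cells had been plated at 500-1,000 per well and settled for 5 h beforehand.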

Assay [11] in a line: qHTS of pediatric cancer cell lines to identify multiple opportunities for drug repurposing: Confirmatory screen for BT-12 cells (AID 1347112). Further: nearly all actives have a fitted effect of over 55% in size. The method, boiled down: as §2
A short description of assay [12]: qHTS of pediatric cancer cell lines to identify multiple opportunities for drug repurposing: Confirmatory screen for LAN-5 cells (AID 1347113). Further: nearly all actives have a fitted effect of over 65% in size. The method, boiled down:
as §2

Assay [13] can be described thus: qHTS of pediatric cancer cell lines to identify multiple opportunities for drug repurposing: Confirmatory screen for DAOY cells (AID 1347114). Further: nearly all actives have a fitted effect of over 65% in size. The essentials: (§4)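 Viability measured as metabolically active cells via CellTiter-Glo luminescence following 48 hours of compound exposure, 11-point dilutions in confirmatory testing. 500-1,000 cells/well plated 5 hours before dosing; controls were DMSO and 2.3 µM bortezomib.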

Assay [14] can be described thus: qHTS of pediatric cancer cell lines to identify multiple opportunities for drug repurposing: Confirmatory screen for SJ-GBM2 cells (AID 1347116). Further: nearly all actives have a fitted effect of over 60% in size. The method, boiled down: as §4
The nature of assay [15]: qHTS of pediatric cancer cell lines to identify multiple opportunities for drug repurposing: Confirmatory screen for BT-37 cells (AID 1347117). Further: nearly all actives have a fitted effect of over 55% in size. The conditions noted are these: BT-37 pediatric cancer cells, viability; activity change, negative = cytotoxic: at 45.9 µM (top of the series). The essentials:
as §2

The nature of assay [16]: qHTS of pediatric cancer cell lines to identify multiple opportunities for drug repurposing: Confirmatory screen for MG 63 (6-TG R) cells (AID 1347119). Further: nearly all actives have a fitted effect of over 55% in size. The method, boiled down:
as §2

The nature of assay [17]: qHTS of pediatric cancer cell lines to identify multiple opportunities for drug repurposing: Confirmatory screen for control Hh wild type fibroblast cells (AID 1347121). Further: nearly all actives have a fitted effect of over 70% in size. The essentials: as §2
Assay [18] can be described thus: qHTS of pediatric cancer cell lines to identify multiple opportunities for drug repurposing: Confirmatory screen for NB1643 cells (AID 1347109). Further: nearly all actives have a fitted effect of over 45% in size. The essentials:
as §2

Assay [19] in a line: qHTS of pediatric cancer cell lines to identify multiple opportunities for drug repurposing: Confirmatory screen for NB-EBc1 cells (AID 1347115).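 Further: cells exposed to compound for 48 h before the viability read; nearly all actives have a fitted effect of over 45% in size.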 The essentials:
as §2

A short description of assay [20]: qHTS of pediatric cancer cell lines to identify multiple opportunities for drug repurposing: Confirmatory screen for TC32 cells (AID 1347118). The method, boiled down:
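Luminescent CellTiter-Glo read-out of metabolically active TC32 cells after 48 h compound exposure. Primary: MIPE 11-point, 0.78 nM–46 µM; NPC 8-point, 0.59 nM–46 µM. Confirmatory: 11-point dilutions.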

Records with an inconclusive call do not appear. A number with no mark means an inactive call. Activity calls are given as the source filed them. The call rests on the fitted dose curve; in most records, active means well fitted curve in the direction sought with a large enough effect; inconclusive means small, poorly fitted or top-dose-only effect, or another doubt; inactive means no such curve, though single readings can be large; an effect the other way counts as inactive or inconclusive.
Potency means the concentration at half of the fitted maximal effect.

Turning to `NC[C@H]1O[C@H](O[C@H]2[C@@H](O)[C@@H](O[C@H]3O[C@H](CO)[C@@H](O)[C@H](N)[C@@H]3O)[C@H](N)C[C@@H]2N)[C@H](N)C[C@H]1O`, the Potency result in assay [1], in [2], in assay [3], in assay [4], in assay [5] and in assay [6] was “inactive” each time. In assay [7], the Potency entry is “inactive”.
In the case of `COc1cc(C(=O)NC2CCN(C)CC2)ccc1Nc1ncc2c(n1)N(C1CCCC1)CCC(=O)N2C(C)C`, the Potency is 21700 nM (active) in [1]; 18700 nM (active) in assay [2]; 3430 nM (active) in assay [3]; 20900 nM (active) in [4]; 2960 nM (active) in [5]; 14800 nM (active) in [7]. The Potency entry in [8] is “inactive”.
Consider `COC[C@H](NC(=O)c1cnc(C)s1)C(=O)N[C@@H](COC)C(=O)N[C@@H](Cc1ccccc1)C(=O)[C@@]1(C)CO1`, for which the Potency in [1] is 432 nM (active); in assay [2], 187 nM (active); in assay [3], 193 nM (active); in [4] it was 166 nM (active); in [5], 235 nM (active); in assay [8], 935 nM (active). Moreover, the Potency is 1660 nM (active) in assay [6]; 296 nM (active) in assay [7]; 165 nM (active) in assay [9]; 36.9 nM (active) in [10]; 414 nM (active) in assay [11]; 329 nM (active) in assay [12]. The Potency in [13] was 104 nM (active); in assay [14] it was 131 nM (active); in assay [15], 165 nM (active); in [16], 92.8 nM (active). Also, the Potency result in assay [17] was “inactive”.
On to `C=C1C(=CC=C2CCC[C@]3(C)[C@@H]([C@H](C)CCCC(C)(C)O)CC[C@@H]23)C[C@@H](O)C[C@@H]1O`, for which the Potency in assay [1] is 6850 nM (active); in assay [2] it was 5260 nM (active); in assay [3], 7690 nM (active); in [4], 9350 nM (active); in [5], 11800 nM (active); in assay [7] it was 5900 nM (active). For the same molecule, the Potency result in assay [8], in assay [18], in assay [12], in assay [14], in [15] and in [17] was “inactive” each time.
Consider `CCCCOc1ccc(C(=O)Nc2ccc(F)cc2F)cc1`, for which the Potency entry in assay [1], in [2], in [3], in [4], in [5] and in assay [8] was “inactive” throughout. Besides, the Potency result in [6] and in assay [7] was “inactive” throughout.
`c1cncc(CN2CCC(n3ncc4c(N5CCOCC5)nc(-c5ccc6[nH]ccc6c5)nc43)CC2)c1`: the Potency in assay [1] was 13700 nM (active); in [2], 5900 nM (active); in assay [3], 2170 nM (active); in assay [4], 6620 nM (active); in assay [5], 14800 nM (active); in assay [6], 14800 nM (active). The Potency in [7] is 3320 nM (active).
Consider `C[C@H](CCC(=O)O)[C@H]1CCC2C3C[C@H](O)[C@@H]4C[C@H](O)CC[C@]4(C)C3CC[C@@]21C` (stereo partly drawn), for which the Potency result in assay [1], in [2], in [3], in assay [4], in assay [5] and in assay [8] was “inactive” each time. The Potency result in assay [6] and in [7] was “inactive” in each case.
Regarding `CCCCC(=O)O[C@]1(C(=O)CO)[C@@H](C)C[C@H]2[C@@H]3CCC4=CC(=O)C=C[C@]4(C)[C@@]3(F)[C@@H](O)C[C@@]21C`, the Potency result in assay [1], in [2], in [3], in [4], in [5] and in [8] was “inactive” throughout. In addition, the Potency entry in assay [6], in assay [7], in assay [18], in assay [9], in [11] and in [12] was “inactive” throughout. Moreover, the Potency result in assay [13], in [14], in assay [15], in assay [16] and in [17] was “inactive” throughout.
Turning to `O=C(CCCCCCC(=O)Nc1cccnc1)NO`, the Potency is 10900 nM (active) in assay [1]; 4690 nM (active) in assay [2]; 4320 nM (active) in assay [3]; 16600 nM (active) in assay [4]; 18700 nM (active) in assay [5]; 18700 nM (active) in assay [6]. Moreover, the Potency in assay [7] was 11800 nM (active).
Regarding `CC(C)N1[N]C(=C2C=c3cc(O)ccc3=N2)c2c(N)ncnc21`, the Potency in [1] was 485 nM (active); in assay [2], 5900 nM (active); in [3], 273 nM (active); in [4], 1660 nM (active); in assay [5], 1180 nM (active); in [6] it was 5900 nM (active). For the same molecule, the Potency in assay [7] is 1050 nM (active); in [18], 10400 nM (active); in [10] it was 2330 nM (active); in [11], 13100 nM (active); in [12], 2930 nM (active); in assay [13] it was 5220 nM (active). For the same molecule, the Potency was 4140 nM (active) in assay [14], 1310 nM (active) in [15] and 414 nM (active) in assay [16].
For the molecule `CC(C)(O)Cn1c(NC(=O)c2ccc(-c3cn[nH]c3)s2)nc2cc(CN3CCOCC3)ccc21`, the Potency was 3430 nM (active) in assay [1]; 1870 nM (active) in [2]; 1220 nM (active) in [3]; 1870 nM (active) in assay [4]; 3720 nM (active) in assay [5]; 1180 nM (active) in assay [7]. The Potency is 329 nM (active) in assay [18]; 1170 nM (active) in assay [9]; 1040 nM (active) in [11]; 1040 nM (active) in assay [12]; 2610 nM (active) in assay [13]; 1040 nM (active) in [19]. Further, the Potency in [14] is 1170 nM (active); in assay [15] it was 737 nM (active); in assay [20], 1310 nM (active); in assay [16], 1170 nM (active); in [17] it was 5220 nM (active). For the same molecule, the Potency result in assay [6] is “inactive”.
